# Compounds without any hit were thinned out: in the full panel of roughly 83,000, 20% have a hit.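 A percent growth of 40 corresponds to 60% growth inhibition; 0 means no net growth; -100 means all cells died. Active threshold: below 10.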 A number with no mark means an inactive call. Calls of active or inactive are those of the source.
# How the values were obtained:
# Assay in all cases: NCI-60 one-dose screen, 48 h (100 = growth as untreated, 0 = no growth, -100 = all killed)
# Details in all cases: 10 µM unless noted
# DU-145 prostate = tested on: DU-145 prostate
# K-562 leukemia = tested on: K-562 leukemia
# MALME-3M melanoma = tested on: MALME-3M melanoma
# MDA-MB-231 breast = tested on: MDA-MB-231 breast
# RXF 393 renal = tested on: RXF 393 renal
# SF-268 CNS = tested on: SF-268 CNS
# SF-295 CNS = tested on: SF-295 CNS
# SF-539 CNS = tested on: SF-539 CNS
# UACC-257 melanoma = tested on: UACC-257 melanoma
# M14 melanoma = tested on: M14 melanoma
# HCT-15 colon = tested on: HCT-15 colon
# HT29 colon = tested on: HT29 colon
# SNB-75 CNS = tested on: SNB-75 CNS
# SNB-19 CNS = tested on: SNB-19 CNS
# U251 CNS = tested on: U251 CNS
# PC-3 prostate = tested on: PC-3 prostate
# SK-MEL-5 melanoma = tested on: SK-MEL-5 melanoma
# UACC-62 melanoma = tested on: UACC-62 melanoma
# LOX IMVI melanoma = tested on: LOX IMVI melanoma
# SK-MEL-28 melanoma = tested on: SK-MEL-28 melanoma
Compound,growth (DU-145 prostate),growth (K-562 leukemia),growth (MALME-3M melanoma),growth (MDA-MB-231 breast),growth (RXF 393 renal),growth (SF-268 CNS),growth (SF-295 CNS),growth (SF-539 CNS),growth (UACC-257 melanoma),growth (M14 melanoma),growth (HCT-15 colon),growth (HT29 colon),growth (SNB-75 CNS),growth (SNB-19 CNS),growth (U251 CNS),growth (PC-3 prostate),growth (SK-MEL-5 melanoma),growth (UACC-62 melanoma),growth (LOX IMVI melanoma),growth (SK-MEL-28 melanoma)
C=C1C(=O)O[C@H]2[C@H]1CC/C(Cn1cc(CCC)nn1)=C\CC[C@@]1(C)O[C@@H]21,28.7%,4.94% (active),4.68% (active),12.2%,-70.2% (active),67.9%,71.6%,-25% (active),19.1%,12.1%,-1.47% (active),-9.05% (active),75.8%,73.3%,73.7%,64.4%,53.1%,4.67% (active),-29.3% (active),7.96% (active)
COc1cc(/C=N/Nc2ccc(Br)cc2)cc(OC)c1OC,63.1%,9.82% (active),55.5%,47.5%,102%,52.5%,60.9%,63.5%,84.6%,18.4%,18.9%,29.2%,87.5%,91.6%,65.5%,60.9%,85%,36.8%,13.5%,82.1%
Cc1ccc(C(=O)c2ccc(CC(=O)NN3C(=O)c4ccccc4C3=O)n2C)cc1,108%,90.9%,101%,93.9%,102%,95.8%,98.6%,97.3%,100%,104%,103%,106%,62.9%,96.4%,95.8%,98.9%,99.8%,94.2%,94.1%,103%
CCOC(=O)c1ccccc1-c1c2ccc(=[N+](C)C)cc-2oc2cc(N(C)C)ccc12,25.3%,10.2%,28.2%,11.7%,18.4%,20.8%,-26.9% (active),-5.48% (active),5.13% (active),13.5%,70.2%,-0.175% (active),7.68% (active),18.2%,14.6%,5.32% (active),-68.1% (active),9.47% (active),94.6%,32%
COc1cc2c(cc1OCCCCN1CCN(C(=S)SCCC(C#N)(c3ccccc3)c3ccccc3)CC1)N=C[C@@H]1CCCN1C2=O,-96.7% (active),-34.3% (active),-79.4% (active),-23.7% (active),-83.7% (active),-69.9% (active),-8.56% (active),-91.3% (active),-11.1% (active),-29.5% (active),-55.5% (active),-65.6% (active),-82.3% (active),-14.5% (active),-81.9% (active),-16.1% (active),-98.3% (active),-22.7% (active),-83.2% (active),-70.2% (active)
[2H]C([2H])([2H])Oc1ccc(F)cc1/C=C/C(=O)/C=C(/C=C/c1cc(F)ccc1OC([2H])([2H])[2H])OB(F)F,85.1%,47.6%,68.7%,98.4%,100%,98.6%,101%,113%,78.7%,70.1%,63.8%,80.2%,94%,94.9%,43.3%,66.7%,94.5%,68.8%,57.1%,94.2%
C=C1CC[C@@H]2[C@](C)(COC(C)=O)[C@H](OC(C)=O)CC[C@@]2(C)[C@@H]1CC(Nc1ccc(S(=O)(=O)NC(C)=O)cc1)C1=CCOC1=O (stereo not given in full),0.37% (active),4.81% (active),-43.6% (active),-38.7% (active),-75.8% (active),6.72% (active),58.4%,-76.7% (active),-10.6% (active),-35.1% (active),-49.5% (active),-69.9% (active),26.3%,23%,-65.5% (active),0.695% (active),7.36% (active),-12.5% (active),-85.8% (active),-36.6% (active)

# Source: PubChem BioAssay (NCI)
